Assay results as given in the supplement of paper PMC8975748.
Counter-ions that a name gives are not always drawn.

What follows are molecules tested on Saccharomyces cerevisiae BY4741 SeMeCo community (assay: z-score of prototroph abundance vs DMSO median; higher = larger share of this subpopulation than in DMSO controls). Conditions: 10 µM; 24 h; SM minimal medium; subpopulation (auxotrophy): Prototroph.
Protocol: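 Fluorescent four-plasmid SeMeCo (self-establishing metabolically cooperating S. cerevisiae BY4741 community; plasmids pH-mRuby2, pL-mWasabi, pU-eCFP, pM-TagRFP657) was grown 24 h in minimal SM medium with each Selleck FDA-approved drug at 10 µM in 384-well plates. Cells were fixed and imaged by high-content confocal microscopy. For each auxotrophic subpopulation (and the prototroph), a z-score gives the deviation from the DMSO vehicle-control population median.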

Row | Structure (SMILES) | z-score of prototroph abundance
1 | CC[C@@]1(O)C(=O)OCc2c1cc1n(c2=O)Cc2cc3ccccc3nc2-1 [Camptothecin] | 0.34
2 | CN[C@@H]1[C@@H](O)[C@@H](O[C@@H]2[C@@H](O)[C@H](O[C@H]3O[C@H]([C@@H](C)O)[C@@H](O)[C@H](O)[C@H]3N)[C@@H](N)C[C@H]2N)OC[C@]1(C)O [Geneticin (G418 Sulfate)] | 0.1
3 | CN1[C@@H]2C[C@@H](OC(=O)[C@H](CO)c3ccccc3)C[C@H]1[C@@H]1O[C@@H]12 [Scopolamine HBr trihydrate] | 0.7
4 | N[C@@H]1C[C@H]1c1ccccc1 [Tranylcypromine (2-PCPA) HCl] | 0.44
5 | CCN(C)C(=O)Oc1cccc([C@H](C)N(C)C)c1 [Rivastigmine Tartrate] | 0.28
6 | Cc1cc(C(C#N)c2ccc(Cl)cc2)c(Cl)cc1NC(=O)c1cc(I)cc(I)c1O (stereo not given) [Closantel] | 0
7 | Cc1cc(O)ccc1Cl [Chlorocresol] | 0.71
8 | CC[C@H]1CN2CC[C@]3(C(=O)Nc4ccccc43)[C@@H]2C[C@@H]1/C(=C\OC)C(=O)OC [Rhynchophylline] | -0.9
9 | O=C(O[C@H]1C[C@H]2CC[C@@H](C1)[N+]21CCCC1)C(O)(c1ccccc1)c1ccccc1 [Trospium chloride] | 0.42
10 | CN(C)[C@@H]1C(=O)C(C(N)=O)=C(O)[C@@]2(O)C(=O)C3=C(O)c4c(O)cccc4[C@@](C)(O)[C@H]3C[C@@H]12 [Tetracycline HCl] | -0.24
11 | C=CC[C@]1(O)CC[C@H]2[C@@H]3CCC4=CC(=O)CCC4=C3C=C[C@@]21C [Altrenogest] | 0.56
12 | O=[N+]([O-])C(Br)(CO)CO [Bronopol] | -0.24
13 | COc1ccc2[nH]cc(CCN)c2c1 [5-Methoxytryptamine] | -0.96
14 | C[CH2][Hg][S]c1ccccc1C(=O)[O-].[Na+] [Thimerosal] | -17.3
15 | Oc1cccc2cccnc12 [8-Hydroxyquinoline] | 0.32
16 | COc1ccc(C(CN(C)C)C2(O)CCCCC2)cc1 (stereo not given) [Venlafaxine HCl] | 0
17 | C#C[C@]1(O)C=C[C@H]2[C@@H]3CCC4=CC(=O)CC[C@@H]4[C@H]3CC[C@@]21CC [Gestodene] | 0.59
18 | NCCc1c[nH]c2ccc(O)cc12 [Serotonin HCl] | 0.67
19 | CC(=O)OCC1=C(C(=O)O)N2C(=O)C(N)C2SC1 (stereo not given) [7-Aminocephalosporanic acid] | 0.2
20 | CN(C)[C@@H]1C(=O)C(C(N)=O)=C(O)[C@@]2(O)C(=O)C3=C(O)c4c(O)ccc(Cl)c4[C@@](C)(O)[C@H]3C[C@@H]12 [Chlortetracycline HCl] | 0.13

Row | Structure (SMILES) | z-score of prototroph abundance
21 | C[C@@H]1O[C@@H](O[C@H]2C[C@@H](O)[C@]3(CO)[C@H]4[C@H](O)C[C@]5(C)[C@@H](C6=CC(=O)OC6)CC[C@]5(O)[C@@H]4CC[C@]3(O)C2)[C@H](O)[C@H](O)[C@H]1O [Ouabain] | 0.81
22 | COc1ccc2c(c1)[C@]13CCCC[C@@H]1[C@H](C2)N(C)CC3 [Dextromethorphan hydrobromide hydrate] | 0.38
23 | CN1c2ccccc2C(NCCCCCCC(=O)O)c2ccc(Cl)cc2S1(=O)=O (stereo not given) [Tianeptine sodium] | 0
24 | CC(=O)O[C@H]1C[C@@H]2CC[C@@H]3[C@H](CC[C@@]4(C)[C@H]3C[C@H]([N+]3(C)CCCCC3)[C@@H]4OC(C)=O)[C@@]2(C)C[C@@H]1[N+]1(C)CCCCC1 [Pancuronium dibromide] | 0.97
25 | CCC1=C[C@H]2CN3CCc4c([nH]c5ccccc45)[C@](C(=O)OC)(C2)[C@H]13 [Catharanthine] | 0.37
26 | CCCCCCCCCCCCCCCC[n+]1ccccc1 [Cetylpyridinium Chloride] | -12.7
27 | CC(C)=CCOc1c2occc2cc2ccc(=O)oc12 [Imperatorin] | -0.8
28 | COC(=O)C1=CCCN(C)C1 [Arecoline HBr] | -0.55
29 | NCC(O)c1ccc(O)cc1 (racemic) [(+,-)-Octopamine HCl] | 0.28
30 | CNC1CC(N)C(O)C(OC2OC(CO)C(O)C3OC4(OC(C(N)CO)C(O)C(O)C4O)OC23)C1O (stereo not given) [Hygromycin B] | 0.64
31 | C[N+]12CCC(CC1)C(OC(=O)C(O)(c1ccccc1)c1ccccc1)C2 (stereo not given) [Clidinium Bromide] | 0.13
32 | CN1[C@@H]2CC[C@H]1C[C@@H](OC(=O)[C@H](CO)c1ccccc1)C2 [Hyoscyamine] | 0.38
33 | CC(C)N(CCC(C(N)=O)(c1ccccc1)c1ccccn1)C(C)C (stereo not given) [Disopyramide] | -0.35
34 | COc1ccc(C=O)cc1 [p-Anisaldehyde] | 1.5
35 | O=c1[nH]c2ccccc2n1CCCN1CCC(n2c(=O)[nH]c3cc(Cl)ccc32)CC1 [Domperidone] | -0.65
36 | CC(C)(O)C(Cl)(Cl)Cl [Chlorobutanol] | -0.27
37 | CN1[C@@H]2CC[C@H]1C[C@@H](OC(=O)C(CO)c1ccccc1)C2 (stereo not given in full) [Atropine sulfate monohydrate] | 0.64
38 | C=C[C@H]1CN2CC[C@H]1C[C@H]2[C@H](O)c1ccnc2ccccc12 [Cinchonidine] | -0.41
39 | CCCN1C[C@H](CSC)C[C@@H]2c3cccc4[nH]cc(c34)C[C@H]21 [Pergolide Mesylate] | 0.88
40 | CN(C)C(=O)Oc1cccc([N+](C)(C)C)c1 [Neostigmine Bromide] | 0.27
